# ± gives the standard deviation of the averaged measurements.
# Tests used:
# Assay in all cases: cell viability (% of vehicle); higher = less cytotoxic
# Conditions in all cases: 10 µM; 72 h
# HCI01 = system: HCI01 (cells of a triple-negative basal-like breast cancer xenograft)
# HCI03 = system: HCI03 (cells of an ER-positive luminal breast cancer xenograft)
# HCI09 = system: HCI09 (cells of a triple-negative luminal androgen receptor type breast cancer xenograft)
# HCI11 = system: HCI11 (cells of an ER-positive luminal breast cancer xenograft)
# HCI13 = system: HCI13 (cells of an ER-positive luminal breast cancer xenograft)
# HCI16 = system: HCI16 (cells of a triple-negative basal-like breast cancer xenograft)
# UCD52 = system: UCD52 (cells of a triple-negative basal-like breast cancer xenograft)
# WHIM2 = system: WHIM2 (cells of a triple-negative basal-like breast cancer xenograft)
# WHIM30 = system: WHIM30 (cells of a triple-negative basal-like breast cancer xenograft)
# 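Note: PDX cells carrying CMV promoter-driven luciferase, viability read as total photon flux per second by IVIS imaging following D-luciferin, vehicle control 0.1% DMSO.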
SMILES,cell viability (HCI01),cell viability (HCI03),cell viability (HCI09),cell viability (HCI11),cell viability (HCI13),cell viability (HCI16),cell viability (UCD52),cell viability (WHIM2),cell viability (WHIM30)
O=C([O-])C(O)C(O)C(O)C(O)C(O)CO.O=C([O-])C(O)C(O)C(O)C(O)C(O)CO.[Ca+2] (centres undefined) [Calcium Gluceptate],134 ± 3.3,162,112 ± 4.9,127,110 ± 8.2,124,87.2 ± 13,109 ± 3.2,141 ± 8.1
CS(=O)(=O)N1CCN(Cc2cc3nc(-c4cccc5[nH]ncc45)nc(N4CCOCC4)c3s2)CC1,190 ± 66,94.8,89.23 ± 0.75,114,90.7 ± 3.3,,88.5 ± 15,63.7 ± 3.2,
N=C(N)c1ccc(OCCCCCOc2ccc(C(=N)N)cc2)cc1.O=S(=O)(O)CCO.O=S(=O)(O)CCO [Pentamidine isethionate],98.1 ± 3.2,104,27.495 ± 0.0084,74.7,180 ± 61,87.7,91.2 ± 2.3,85.2 ± 19,113 ± 7.6
CN1C2=CC(=O)C(=NNC(N)=O)C=C2CC1S(=O)(=O)[O-].[Na+] (centres undefined) [Carbazochrome sodium sulfonate (AC-17)],99.8 ± 0.3,129,105.4 ± 0.44,94.6,81 ± 18,124,99 ± 19,99.4 ± 21,134 ± 9.7
Cc1cc(C)nc(NS(=O)(=O)c2ccc(N)cc2)n1 [Sulfamethazine],86 ± 14,88.9,101 ± 3.9,89.6,112 ± 6.1,114,91.9 ± 5.5,95.7 ± 21,132 ± 1.9
CCC(C)C(=O)OC1CCC=C2C=CC(C)C(CCC3CC(O)CC(=O)O3)C21 (centres undefined) [Mevastatin],129 ± 20,119,87.8 ± 22,120,92.7 ± 24,132,54.2 ± 10,86.8 ± 15,136 ± 4.6
CC(=O)O[C@H]1C(=O)[C@@]2(C)[C@H]([C@H](OC(=O)c3ccccc3)[C@]3(O)C[C@H](OC(=O)[C@H](O)[C@@H](NC(=O)c4ccccc4)c4ccccc4)C(C)=C1C3(C)C)[C@]1(OC(C)=O)CO[C@@H]1C[C@@H]2O [Paclitaxel (Taxol)],124 ± 7.2,92.4,95 ± 4.1,96.5,100 ± 8.8,156,66.2 ± 4.7,92.9 ± 12,114 ± 7.4
Cc1cc(C2CCCCC2)n(O)c(=O)c1.NCCO [Ciclopirox ethanolamine],113 ± 52,60.3,31.7 ± 9.4,69.4,59.3 ± 3.2,123,63.4 ± 8.2,,86.4 ± 7

# Source: the supplement of paper PMC6992640
